Source: PubChem BioAssay
D2 PAM-1 – potentiates the human D2 dopamine receptor allosterically | AID 624464 | hit rate 0.23% among 360,000 | potentiation, % (concentration not given with the values) | DiscoveRx D2 beta-arrestin cells, luminescence, 90 min; 100% = 57 uM dopamine signal; in the data active = potentiation above about 50%; inconclusive = mostly about 30% to 49%
Target sequence (P14416 whole entry, looked up): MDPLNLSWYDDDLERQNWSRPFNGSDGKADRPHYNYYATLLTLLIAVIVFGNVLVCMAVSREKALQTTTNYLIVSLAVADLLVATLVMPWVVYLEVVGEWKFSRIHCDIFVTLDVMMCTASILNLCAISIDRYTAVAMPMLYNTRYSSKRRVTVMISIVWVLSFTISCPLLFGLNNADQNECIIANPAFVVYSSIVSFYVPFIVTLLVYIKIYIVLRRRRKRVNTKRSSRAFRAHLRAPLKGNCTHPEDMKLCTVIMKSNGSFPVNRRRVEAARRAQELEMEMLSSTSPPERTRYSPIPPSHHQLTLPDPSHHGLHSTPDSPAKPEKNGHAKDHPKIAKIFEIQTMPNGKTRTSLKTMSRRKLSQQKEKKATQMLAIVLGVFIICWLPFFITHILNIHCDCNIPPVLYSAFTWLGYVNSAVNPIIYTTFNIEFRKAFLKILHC
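PathHunter D2 cells, attached overnight at 37 deg C, received compound in DMSO plus dopamine at EC20 (50 nM final) for 90 min at 37 deg C. Beta-arrestin recruitment was read as luminescence after 1 h with detection reagent at ambient temperature.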
D2 PAM-2 – D2 dopamine receptor (human) potentiation. HEK293 T-REx D2, calcium flux, EC20 dopamine potentiation. P14416. hit rate 0.34% among 340,000. potentiation, % at 10 µM. AID 485347;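 active = potentiation over 3 SD above the plate norm, cut at about 30% in these data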; also: 0% is about no effect
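Potentiation of an EC20 dopamine calcium response measured kinetically over 180 s, after a preceding 180 s compound-only read flagging agonists. Cells: inducible Hek293 Trex D2 line, 4000/well, cultured overnight at 30 C before dye loading.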
D2 ag-1 – agonists of human D2 dopamine receptor (beta-arrestin); P14416; DiscoveRx PathHunter D2 beta-arrestin, luminescence, 90 min; 100% = 57 uM dopamine signal; activation, % (test concentration not listed); hit rate 0.084% among 360,000; in the data active = activation above about 40%; inconclusive = between about 15% and that limit
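Agonist mode: compounds alone added to overnight-plated D2 PathHunter cells for 90 min at 37 C, with 57 uM final dopamine (EC100) defining full response. Beta-arrestin recruitment detected by chemiluminescent reagent, read after 1 h at ambient temperature.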
D2 antagonist – antagonists of human D2 dopamine receptor; P14416; HEK293 TREx D2 cells, calcium flux, dopamine EC80; inhibition, % at 10 µM; hit rate 2% among 340,000; AID 485344; in the data active = inhibition above about 30%; inactive = below that, where a call was filed; also: 0% is about no effect
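In this primary screen, negative modulation is detected by tracking calcium flux after an EC80 dopamine challenge in inducible HEK293 T-REx D2 cells preexposed to test compound for 180 s.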
D2 ag-2 – agonists of human D2 dopamine receptor | HEK293 T-REx D2 cells, calcium flux agonist mode | hit rate 0.53% among 340,000 | activation, % at 2 µM | P14416;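 active = activation over 3 SD above normal in the single-dose calcium agonist read, cut at about 30% in these data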; also: 0% is about no effect
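Calcium-flux readout, 1 cycle/sec over 180 s following compound pin transfer, in inducible HEK293 Trex D2 cells (force-coupled); dopamine controls included. Positive calcium responses during this window marked compounds as potential agonists.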
* marks the source's active call; other numbers are inactive results; u = inconclusive; x = no result given. Sampled rows, rich in hits. Any-hit rate of the full collection: about 2.4%.

SMILES | D2 PAM-1 | D2 PAM-2 | D2 ag-1 | D2 antagonist | D2 ag-2
Cc1cccc(C)c1OCC(=O)NNC(=O)CCNC(=O)c1ccc(Br)cc1 | 64* | 0 | -5 | -3 | 0
Cc1ccc(S(=O)(=O)N(C)C)cc1NC(=S)N1CCCCC1CO (configuration not stated) | -9 | -18 | -3 | 39* | 0
CSc1nc2c(c(=O)n1C)SC(C)C2 (configuration not stated) | -3 | 1 | -2 | 20 | 1
CCOc1ccc(-n2nc(CO)c(C(=O)NCc3cccc(OC)c3)n2)cc1 | x | -22 | x | x | -1
CC1=C(C(=O)Nc2ccccc2)C(c2ccc(O)cc2)n2nc(-c3ccc(Cl)cc3)nc2N1 (configuration not stated) | x | 5 | x | x | 1
CCOC(=O)C1(CC2CCCCO2)CCN(Cc2ccc(OC)cc2F)CC1 (configuration not stated) | -15 | -21 | -3 | 61* | -1
O=C1N(Cc2ccccc2F)c2ccccc2C12OCCCO2 | -12 | 40* | -3 | -4 | 0
CCN(CC(=O)NCc1ccc(Cl)cc1)C(=O)COc1cccc(C(F)(F)F)c1 | -12 | 4 | -4 | -17 | 0
CCCCC1(C)OC(=O)C(=Cc2ccc(-c3ccc(Cl)c(C(=O)O)c3)o2)C(=O)O1 (configuration not stated) | 8 | -3 | 0 | 42* | -2
O=C1Cc2ccccc2Sc2c(OCCN3CCCCC3)cccc21 | -32 | -18 | -9 | 80* | 2
CCCc1cc(=O)n2[nH]c(C)c(-c3ccccc3)c2n1 | -39 | x | -8 | x | x
COc1ccc(C(=O)NNC2=Nc3cccc4cccc2c34)cc1 | -27 | -27 | 0 | 63* | 2
CC(=O)c1cccc(NC(=O)c2ccc3c(c2)CCCC3)c1 | -50 | -30 | -4 | 33* | 0
Cc1ccc(NS(=O)(=O)c2ccc(C)c(NC(=O)COc3ccccc3)c2)c(C)c1 | -1 | -4 | -8 | 67* | -1
OC(c1cccc(Cl)c1)c1nccc2ccccc12 (configuration not stated) | -5 | 2 | -2 | -3 | 0
O=C1CC(c2ccco2)CC(O)=C1C=NCCN1CCN(C2CC(=O)N(c3ccccc3)C2=O)CC1 (configuration not stated) | -1 | 47* | 1 | -8 | 0
Cc1cccc2sc(NC(=O)C3CCN(S(=O)(=O)c4cc([N+](=O)[O-])ccc4Cl)CC3)nc12 | 64* | 0 | u | x | x
CC(C)NC(=O)c1ccc(Cn2c(SCC(N)=O)nc3ccccc3c2=O)cc1 | x | -6 | x | x | 0
Cc1cc(C(=O)CSc2nnc(-c3ccc(F)cc3)o2)c(C)n1CC1COc2ccccc2O1 (configuration not stated) | -4 | -9 | -1 | 41* | 0
CCCN1C(=O)CSC1=Nc1ccccc1 | -9 | 3 | 1 | 5 | 1
CCCCNCCOCCOc1ccc(Cl)cc1Br | -26 | -28 | -8 | 72* | 0
COc1ccc([C@H]2CC(=O)C=C(c3cccc(CO)c3)C2)cc1OC | -3 | -4 | 1 | 6 | 1
CC(C)N(C(=O)CSc1nnc(CNc2ccc(F)cc2)o1)C(C)C | 8 | 77* | 2 | -14 | 1
Cc1ccc(C(=O)Nc2cccc(C(F)(F)F)c2)cc1NC(=O)c1c[nH]c2cc(C(F)(F)F)ccc2c1=O | -3 | x | 1 | x | x
COc1ccc(Nc2nc(N)nc(CN3CCC(C)CC3)n2)cc1 | -17 | -6 | -3 | -3 | 0
SMILES | D2 PAM-1 | D2 PAM-2 | D2 ag-1 | D2 antagonist | D2 ag-2
CCOC(=O)c1c(C)[nH]c(CCC(=O)Nc2ccc(N(CC)CC)cc2C)c1C | x | 0 | x | x | 1
COC(=O)c1ccccc1NC(=O)NCc1ccc2c(c1)OCO2 | -15 | -11 | 0 | 34* | 0
CSCCC(NS(=O)(=O)c1ccc2[nH]c(=O)c(=O)[nH]c2c1)C(=O)O (configuration not stated) | -4 | -9 | -1 | 36* | -1
Cc1c(NC(=O)COC(=O)Cc2ccc(Br)cc2)c(=O)n(-c2ccccc2)n1C | -14 | 7 | -1 | -9 | 0
CCCC(=O)Nc1ccc(N2CCCCC2)cc1 | -3 | -9 | -3 | 6 | -1
CC1CCc2nc(NC(=O)CN3CCN(Cc4ccc5c(c4)OCO5)CC3)sc2C1 (configuration not stated) | -31 | -36 | 0 | 72* | 0
N#Cc1ccc(NC(=O)Cn2c3[n+](c4ccc(C(F)(F)F)cc42)CCCCC3)cc1 | -18 | -12 | -4 | -17 | 0
O=C(NCCN1CCOCC1)c1cccc(Cl)c1 | -9 | -16 | -3 | 33* | 2
CN(C)CCCN1c2ccccc2Sc2ccc3ccccc3c21 | -28 | x | -1 | x | x
Cc1cc(=O)c2c(o1)C(=O)c1occc1C2=O | 52* | x | u | x | x
Cc1ccc(C(NC(N)=O)c2ccccc2)cc1 (configuration not stated) | -2 | 5 | 1 | 40* | 0
O=C(CCN1CCN(CC(=O)Nc2ccccc2F)CC1)Nc1ccccc1F | -33 | 2 | -3 | 6 | 0
O=C(CN(c1cccc(C(F)(F)F)c1)S(=O)(=O)c1ccccc1)N1CCOCC1 | 0 | 4 | u | 13 | 1
O=C(Nc1cccnc1)c1ccc(CN2CCc3ccccc3C2)cc1 | -36 | -23 | -1 | 66* | 3
O=C(c1cnc(N2CCCCC2)c2ccccc12)N1CCN(c2ccc(F)cc2)CC1 | x | -1 | x | x | -1
COc1c(F)c(F)c(C(=O)O)c(Nc2ccc(C)cc2)c1F | -14 | 2 | -1 | -1 | 1
COc1ccc(N(Cc2cc3cc(OC)ccc3[nH]c2=O)S(=O)(=O)c2ccc(NC(C)=O)cc2)cc1 | 50* | -20 | 2 | -7 | 0
Cc1ccc(NC(=O)c2sc(-n3nc(C)c(CCC(C)C)c3C)nc2C)cc1C | x | -8 | x | x | 2
C=CCc1cc(Cl)ccc1OCCOCCNCCOC | -16 | -20 | -3 | 4 | 1
Cc1ccc(COC(=O)c2cccc(S(=O)(=O)N3CCCCCC3)c2)cc1 | -14 | 12 | 0 | 43* | 1
CNC(=O)C1CCC(Cn2c(=O)c3sccc3n(CC(=O)Nc3ccc(C)c(F)c3)c2=O)CC1 (configuration not stated) | x | 6 | x | x | 1
c1cnc2ccc(C(c3nnnn3C3CCCCC3)N3CCN(C4CCCCC4)CC3)cc2c1 (configuration not stated) | -5 | x | -3 | x | x
COc1ccc(C2N(C(=O)N(C)C)CCN2S(=O)(=O)c2ccc(OC)cc2)cc1 (configuration not stated) | -5 | 22 | -2 | 37* | 0
CCOC(=O)C1CCN(C/C=C/c2ccccc2)CC1 | -2 | -7 | -3 | -22 | -1
O=C(NCCNC1CCCCC1)c1ccco1 | -7 | 8 | -1 | 5 | 12
NC(=O)NNC1=Nc2cccc3cccc1c23 | -8 | 5 | 0 | -18 | 4
CC(C)C(=O)n1nc(-c2cccnc2)nc1NCc1ccc(F)cc1 | -3 | 46* | 2 | -1 | 0
COc1ccc(N2CCN(CCCNC(=O)C3CCCN(S(=O)(=O)c4c(C)n[nH]c4C)C3)CC2)cc1 (configuration not stated) | -8 | 22 | -1 | 6 | 0
COc1ccc(CC(=O)NCC2COc3ccccc3O2)cc1 (configuration not stated) | -1 | 4 | 2 | -6 | 0
O=C(/C=C/c1ccccc1)NC1CC2CCCC(C1)N2Cc1ccccc1 (configuration not stated) | x | -23 | x | 88* | 1
